{
  "source": "PubChem BioAssay AID1347420",
  "about": "(Sanford-Burnham Center for Chemical Genomics, 2020)",
  "note": "Hit rate of the full screen: of about 1,300 compounds, about 980 (75%) were called active. About 4% were inconclusive and are not listed. This is one part of the list.",
  "data": [
    {"target": "Sulfhydryl oxidase 1 (Homo sapiens) (UniProt O00391)", "sequence (O00391 whole entry, looked up)": "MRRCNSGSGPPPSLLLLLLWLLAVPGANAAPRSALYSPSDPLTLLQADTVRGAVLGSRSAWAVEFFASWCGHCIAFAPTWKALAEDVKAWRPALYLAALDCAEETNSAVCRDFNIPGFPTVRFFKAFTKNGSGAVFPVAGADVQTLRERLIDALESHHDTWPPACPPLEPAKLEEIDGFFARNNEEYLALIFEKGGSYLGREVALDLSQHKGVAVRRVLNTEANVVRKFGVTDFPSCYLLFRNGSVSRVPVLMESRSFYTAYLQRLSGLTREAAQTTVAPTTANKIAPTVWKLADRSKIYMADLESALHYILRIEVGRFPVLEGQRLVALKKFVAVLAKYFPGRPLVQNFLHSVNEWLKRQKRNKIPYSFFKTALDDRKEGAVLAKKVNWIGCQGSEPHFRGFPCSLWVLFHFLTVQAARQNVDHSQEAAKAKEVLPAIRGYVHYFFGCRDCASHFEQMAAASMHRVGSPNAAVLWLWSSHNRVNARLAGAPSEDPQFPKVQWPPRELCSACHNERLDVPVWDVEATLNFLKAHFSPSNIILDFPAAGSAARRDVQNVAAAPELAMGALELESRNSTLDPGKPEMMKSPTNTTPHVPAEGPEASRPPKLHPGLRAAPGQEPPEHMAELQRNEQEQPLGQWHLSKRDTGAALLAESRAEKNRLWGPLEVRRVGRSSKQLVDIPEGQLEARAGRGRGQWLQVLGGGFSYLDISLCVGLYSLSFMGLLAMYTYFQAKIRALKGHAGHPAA", "test": "QSOX1 enzyme inhibitors, primary screen, biochemical, HyperBlu H2O2 luminescence, HTS (AID 1347420); further: values above 100% were filed as inconclusive", "conditions": "recombinant QSOX1, HyperBlu H2O2 luminescence, at 12.5 µM, active compounds read high; active = any value above zero unless noted", "values": [
      {"smiles": "CC(N)[C@H](O)c1ccc(O)c(O)c1", "note": "(some centres undefined)", "inhibition": "57.3% [setting not given] (active)"},
      {"smiles": "Oc1ccc2c3c1O[C@H]1c4[nH]c5c(c4C[C@@]4(O)[C@@H](C2)N(CC2CC2)CC[C@]314)C[C@@]1(O)[C@H]2Cc3ccc(O)c4c3[C@@]1(CCN2CC1CC1)[C@H]5O4", "inhibition": "25.2% (active)"},
      {"smiles": "NCCc1ccc(S(=O)(=O)F)cc1", "inhibition": "22.8% (active)"},
      {"smiles": "CC[C@@H](CO)NC(=O)[C@@H]1C=C2c3cccc4c3c(cn4C)C[C@H]2N(C)C1", "inhibition": "9.7% [setting not given] (active)"},
      {"smiles": "CC(Cc1ccc(OCC(=O)O)cc1)NCC(O)c1cccc(Cl)c1", "note": "(centres undefined)", "inhibition": "10.8% (active)"},
      {"smiles": "CCn1cnc2c(Nc3cccc(Cl)c3)nc(N[C@@H]3CCCC[C@@H]3N)nc21", "inhibition": "10.8% (active)"},
      {"smiles": "NC(Cc1cc(O)c(O)cc1O)C(=O)O", "note": "(centres undefined)", "inhibition": "30.1% (active)"},
      {"smiles": "CC(=O)NBr", "inhibition": "9.5% (active)"},
      {"smiles": "CC(=O)c1c(O)c(C)c(O)c(Cc2c(O)c3c(c(C(=O)/C=C/c4ccccc4)c2O)OC(C)(C)C=C3)c1O", "inhibition": "59.1% (active)"},
      {"smiles": "NC1CCc2cc(O)c(O)cc2C1", "note": "(centres undefined)", "inhibition": "60.4% (active)"},
      {"smiles": "CC(C)=CCOc1c2occc2cc2ccc(=O)oc12", "inhibition": "31.6% [setting not given] (active)"},
      {"smiles": "c1ccc2cc(CC3=NCCN3)ccc2c1", "inhibition": "11% [setting not given] (active)"},
      {"smiles": "CC(C)c1cccc(C(C)C)c1O", "inhibition": "16.7% (active)"},
      {"smiles": "COc1ccc2c(c1)C13CCCCC1C(C2)N(C)CC3", "note": "(centres undefined)", "inhibition": "11.3% [setting not given] (active)"},
      {"smiles": "CN1C2CCC1CC(OC(=O)c1cc(Cl)cc(Cl)c1)C2", "note": "(centres undefined)", "inhibition": "5.4% (active)"},
      {"smiles": "CCOC(=O)c1ncn2c1[C@@H]1CCCN1C(=O)c1cc(OC)ccc1-2", "inhibition": "13.3% (active)"},
      {"smiles": "CC[C@@H](CO)NC(=O)[C@@H]1C=C2c3cccc4[nH]cc(c34)C[C@H]2N(C)C1", "inhibition": "24.7% [setting not given] (active)"},
      {"smiles": "CC(NC(C)(C)C)C(=O)c1cccc(Cl)c1", "note": "(centres undefined)", "inhibition": "0.2% [setting not given] (active)"},
      {"smiles": "OCc1cnc[nH]1", "inhibition": "3.5% (active)"},
      {"smiles": "C=CCN(C1=NCCN1)c1c(Cl)cccc1Cl", "inhibition": "9.6% (active)"},
      {"smiles": "O=C(O)CC[N+](=O)[O-]", "inhibition": "12% [setting not given] (active)"},
      {"smiles": "O=S1(=O)N(CCN2CC=C(c3c[nH]c4cc(F)ccc34)CC2)c2cccc3c2N1CCC3", "inhibition": "25.1% (active)"},
      {"smiles": "C[C@H](N)Cc1cccc(C(F)(F)F)c1", "inhibition": "4.9% [setting not given] (active)"},
      {"smiles": "CC(=O)NCCc1c[nH]c2ccccc12", "inhibition": "35.3% [setting not given] (active)"},
      {"smiles": "CCCCC/C=C\\C/C=C\\C/C=C\\C/C=C\\CCCC(=O)NCC(=O)O", "inhibition": "3.4% (active)"},
      {"smiles": "Cn1c(CCCC(=O)O)nc2cc(N(CCCl)CCCl)ccc21", "inhibition": "87% (active)"},
      {"smiles": "C[C@H](Cc1ccc2c(c1)OC(C(=O)O)(C(=O)O)O2)NC[C@H](O)c1cccc(Cl)c1", "inhibition": "13.4% (active)"},
      {"smiles": "Cc1ncc(CNC(=O)N(CCCl)N=O)c(N)n1", "inhibition": "13.2% (active)"},
      {"smiles": "O=C(O)c1nn(Cc2ccc(Cl)cc2Cl)c2ccccc12", "inhibition": "-13% [setting not given] (inactive)"},
      {"smiles": "CC(C)Oc1cccnc1N(C)C1CCN(Cc2ccccc2)CC1", "inhibition": "7% (active)"},
      {"smiles": "CCCN1CCC[C@@H]2Cc3nc(N)ncc3C[C@H]21", "inhibition": "14.3% (active)"},
      {"smiles": "Cc1ncsc1CCCl", "inhibition": "12.9% (active)"},
      {"smiles": "C/C(O)=C(\\C#N)C(=O)Nc1cc(Br)ccc1Br", "inhibition": "-6.8% (inactive)"},
      {"smiles": "CCCN(CCC)C1CCc2cccc(O)c2C1", "note": "(centres undefined)", "inhibition": "5.5% (active)"},
      {"smiles": "O=C1NCN(c2ccccc2)C12CCN(CC1COc3ccccc3O1)CC2", "note": "(centres undefined)", "inhibition": "5.7% (active)"},
      {"smiles": "CC(=O)[C@H]1CC[C@H]2[C@@H]3CC[C@H]4C[C@H](O)CC[C@]4(C)[C@H]3C(=O)C[C@]12C", "inhibition": "5% [setting not given] (active)"},
      {"smiles": "C[C@H]1C2Cc3ccc(O)cc3C1(C)CCN2CC1CC1", "note": "(some centres undefined)", "inhibition": "26.8% [setting not given] (active)"},
      {"smiles": "Cc1ccc(S(=O)(=O)N[C@@H](CCCCN)C(=O)CCl)cc1", "inhibition": "11.5% (active)"},
      {"smiles": "C[C@@H]1O[C@@H](O[C@H]2C[C@@H](O)[C@]3(CO)[C@@H]4C(CC[C@]3(O)C2)[C@@]2(O)CC[C@H](C3COC(=O)C3)[C@@]2(C)C[C@H]4O)[C@H](O)[C@H](O)[C@H]1O", "note": "(some centres undefined)", "inhibition": "24.8% (active)"},
      {"smiles": "CN1CC[C@@]2(C)c3cc(O)ccc3N(C)C12", "note": "(some centres undefined)", "inhibition": "52.2% (active)"},
      {"smiles": "CC(Cc1ccc(O)cc1)NCC(O)c1cc(O)cc(O)c1", "note": "(centres undefined)", "inhibition": "15% [setting not given] (active)"},
      {"smiles": "NCC(O)c1ccc(O)cc1", "note": "(centres undefined)", "inhibition": "20.3% [setting not given] (active)"},
      {"smiles": "COc1ccc2c(c1)[C@@]13CCCC[C@H]1[C@@H](C2)NCC3", "inhibition": "-2.6% [setting not given] (inactive)"},
      {"smiles": "CNCCc1c[nH]c2ccc(O)cc12", "inhibition": "55.9% [setting not given] (active)"},
      {"smiles": "C=CCN1C[C@@H](C)N([C@H](c2ccc(C(=O)N(CC)CC)cc2)c2cccc(OC)c2)C[C@@H]1C", "inhibition": "7.5% (active)"},
      {"smiles": "CN(N=O)c1cc(O)ccc1O", "inhibition": "56% (active)"},
      {"smiles": "COC(=O)[C@@H](N)CCCN=C(N)N[N+](=O)[O-]", "inhibition": "-8.2% (inactive)"},
      {"smiles": "O=c1[nH]c2ccccc2n1CCCN1CCC(n2c(=O)[nH]c3cc(Cl)ccc32)CC1", "inhibition": "4.5% [setting not given] (active)"},
      {"smiles": "O=c1[nH]c2ccccc2n1C1CCN(CCCC(c2ccc(F)cc2)c2ccc(F)cc2)CC1", "inhibition": "-0.3% [setting not given] (inactive)"},
      {"smiles": "CO[C@H]1CC=C2CCN3CCC4=C(CC(=O)OC4)[C@]23C1", "inhibition": "0.7% (active)"},
      {"smiles": "CN1C2CCC1CC(OC(c1ccccc1)c1ccccc1N)C2", "note": "(centres undefined)", "inhibition": "14.6% (active)"},
      {"smiles": "C=C(C)[C@H]1CN[C@H](C(=O)O)[C@H]1CC(=O)O", "inhibition": "5.8% (active)"},
      {"smiles": "NC(N)=Nc1ccc2[nH]c3c(c2c1)C[C@@]1(O)[C@H]2Cc4ccc(O)c5c4[C@@]1(CCN2CC1CC1)[C@H]3O5", "inhibition": "18.5% [setting not given] (active)"},
      {"smiles": "O=C1/C(=C/c2ccccc2)C[C@@]2(O)[C@H]3Cc4ccc(O)c5c4[C@@]2(CCN3CC2CC2)[C@H]1O5", "inhibition": "32.8% [setting not given] (active)"}
    ]}
  ]
}
